Values of other authors as cited in PubChem BioAssay AID977610.
The whole screen tested about 3,600 compounds, of which about 3,600 (100%) were called active. No cut-off is given here; in the data, nearly all actives have Ki up to about 18000 µM. The set was probably picked from earlier hits. Some of the results follow. Square brackets hold non-standard residues; d marks the D form. Peptide text beside a SMILES is read from it. Orn(CH(NH2)2) = NC(N)NCCC[C@H](N)C(=O)O

Assay: PubChem AID 977610
Conditions: PDB protein-ligand complexes, literature Ki

COc1ccc([C@H]2[C@H](O)[C@H](O)[C@H](C)N2C)cc1
Ki (protein: alpha-L-fucosidase, PDB entry 4jfs): 5.4 µM (active)

COc1ccc([C@@H]2N[C@@H](C)[C@@H](O)[C@H]2O)cc1
Ki (protein: alpha-L-fucosidase, PDB entry 4jft): 3.5 µM (active)

NC(N=O)NCC[C@H](N)C(=O)O (stereo partly specified)
Ki (protein: Arginase, PDB entry 4iu1): 50 µM (active)

CNC(=O)CC[C@H](C[C@H](N)C(=O)O)C(=O)O
Ki (protein: Glutamate receptor ionotropic, kainate 3 GluK3 LBD, PDB entry 4nwd): 3.96 µM (active)

COC(=O)CC[C@H](C[C@H](N)C(=O)O)C(=O)O
Ki (protein: Glutamate receptor ionotropic, kainate 3 GluK3 LBD, PDB entry 4nwc): 1.74 µM (active)

CCCCCCCCCCCCCCCCCCCC(=O)NCCO
Ki (protein: FATTY ACID-BINDING PROTEIN, EPIDERMAL, PDB entry 4azp): 1.26 µM (active)

CCC(CC)[C@H](NC(C)=O)[C@@H]1[C@H](O)[C@@H](C(=O)O)C[C@H]1NC(N)N
Ki (protein: Human Sialidase Neu2, PDB entry 2f10): 330 µM (active)

CC(=O)c1ccc2c(c1)OCCO2
Ki (protein: PDE10A2, PDB entry 4lm3): 1200 µM (active)

OCc1ccc2c(c1)OCCO2
Ki (protein: PDE10A2, PDB entry 4lm2): 940 µM (active)

CCCCCCCC/C=C\CCCCCCC[C@H](O)c1nnc(-c2ccccn2)o1
Ki (protein: Humanized Variant of Fatty Acid Amide Hydrolase (L192F, F194Y, A377T, S435N, I491V, V495M), PDB entry 3k84): 0.003 µM (active)

Cc1ccnc(N)c1[N+](=O)[O-]
Ki (protein: PDE10A2, PDB entry 4mrz): 300 µM (active)

O=C(O)C(O)C(=O)O
Ki (protein: Mandelate racemase, PDB entry 4m6u): 1800 µM (active)

Nc1c(CC(=O)O)cccc1C(=O)c1ccc(Br)cc1
Ki (protein: E. coli sliding clamp, DNA polymerase III subunit beta, PDB entry 4mjq): 193 µM (active)

C[C@H](NC(=O)[C@H](C)NC(=O)[C@H](Cc1ccccc1)NC(=O)[C@H](CO)NC(=O)[C@H](CCCNC(N)N)NC(=O)[C@@H]1CCCN1)C(=O)O (H-P[Orn(CH(NH2)2)]SFAA-OH)
Ki (protein: LSD1-CoREST complex, PDB entry 3zn0): 10.7 µM (active)

CC(C)C[C@H](NC(=O)[C@H](CCCNC(N)N)NC(=O)[C@@H]1CCCN1)C(=O)N[C@@H](Cc1ccc(O)cc1)C(=O)N[C@@H](CC(C)C)C(=O)N[C@H](C(=O)O)C(C)C (H-P[Orn(CH(NH2)2)]LYLV-OH)
Ki (protein: LSD1-CoREST complex, PDB entry 3zn1): 29.1 µM (active)

CC(C)C[C@H](NC(=O)[C@H](Cc1ccccc1)NC(=O)[C@H](CO)NC(=O)[C@H](CCCNC(N)N)NC(=O)[C@@H]1CCCN1)C(=O)N[C@H](C(=O)O)C(C)C (H-P[Orn(CH(NH2)2)]SFLV-OH)
Ki (protein: LSD1-CoREST complex, PDB entry 3zmt): 28.4 µM (active)

CC(C)[C@H](NC(=O)[C@H](C)NC(=O)[C@H](Cc1ccccc1)NC(=O)[C@H](CO)NC(=O)[C@H](CCCNC(N)N)NC(=O)[C@@H]1CCCN1)C(=O)O (H-P[Orn(CH(NH2)2)]SFAV-OH)
Ki (protein: LSD1-CoREST complex, PDB entry 3zmz): 18 µM (active)

CCCCCC[C@H]([C@H](C)O)n1cnc2c(N)ncnc21
Ki (protein: Bos taurus Adenosine deaminase (ADA), PDB entry 2z7g): 0.00113 µM (active)

COC(=O)N[C@H](C(=O)NN(CCC[C@@]1(O)Cc2ccc(cc2)C/C=C\CNC(=O)[C@H](C(C)C)NC1=O)Cc1ccc(-c2cccnc2)cc1)C(C)(C)C
Ki (protein: HIV-1 protease, PDB entry 4cpt): 0.02 µM (active)

COC(=O)N[C@H](C(=O)NN(CCC[C@@]1(O)Cc2ccc(cc2)C/C=C\CNC(=O)[C@H](C(C)C)NC1=O)Cc1ccc([C@H]2C=CCS2)cc1)C(C)(C)C
Ki (protein: HIV-1 protease, PDB entry 4cpx): 0.017 µM (active)

COC(=O)N[C@H](C(=O)NN(CCC[C@@]1(O)Cc2ccc(cc2)C/C=C\CNC(=O)[C@H](C(C)C)NC1=O)Cc1ccc(-c2ccncc2)cc1)C(C)(C)C
Ki (protein: HIV-1 protease, PDB entry 4cps): 0.0054 µM (active)
